Measured values as given in PubChem BioAssay AID504339 (National Center for Advancing Translational Sciences (NCATS), 2011).
Among all 390,000 compounds or so, about 17,000 (4.4%) were called active. Inconclusive results (about 8%) are left out. For the sample, actives were picked, then their nearest neighbours and some compounds at random. A number with no mark means an inactive call. Calls follow the shape of the dose curve; as a rule, active = well fitted inhibition curve with a large enough effect; inconclusive = small, poorly fitted or top-dose-only effect; inactive = no such curve, though single readings can be large or run the other way.

biological target: Lysine-specific demethylase 4A (Homo sapiens) (UniProt O75164); assay: qHTS Assay for Inhibitors of JMJD2A-Tudor Domain; settings: AlphaScreen JMJD2A-Tudor / H3K4me3 peptide binding; series mostly up to 114 µM; activity change, negative = inhibition: at the top concentration; also: nearly all actives have a fitted effect of over 50% in size
From the text: JMJD2A is a jumonji-domain-containing lysine demethylase that uses Fe(II) together with 2-OG to effect oxidative demethylation of histones. Methylation is one of many […] modification that affect epigenetic transcription. […] It is proposed that the functions of JmjD2A binding to the histones, is to maintain marks after they are installed and to spread the modifications by […], establishing a self-propagating cycle for rapid methylation over a large area of chromatin. […] Thus, small molecule targeting of the JMJD2A-tudor domain interaction with its target methylhistone mark is expected to enable sophisticated experiments probing the fine regulatory pathways leading to selective demethylation of a given methyllysine locus based on the methylation state of adjacent histone marks. A quantitative high throughput AlphaScreen has been developed to identify small molecule inhibitors based on a protocol published by NCGC and SGC [4].
Although AlphaScreen has significant advantages with its utility in a variety of epigenetic target assays, the primary screening data provided in this deposition should be used with caution due to the prevalence of screening artifacts. The top compound concentration tested was high (>100uM) in this assay, which increases number of actives and potential artifacts. An AlphaScreen counterscreen is highly recommended to be run against any putative actives to eliminate non-specific artifacts. Alternatively, one can use other AlphaScreen assays in PubChem to filter out promiscuous hits.
[1] Lee, J. et al. Distinct binding modes specify the recognition of methylated histone H3K4 and H4K20 by JMJD2A-tudor. Nat Struct Mol Biol. 15(1); 109-11. 2008. PMID: 18084306
[2] Yasgar, et al. Compound Management for Quantitative High-Throughput Screening. JALA. 2008 Apr;13(2):79-89. PMID: 18496600
[3] Inglese, et al. Quantitative high-throughput screening: a titration-based approach that efficiently identifies biological activities in large chemical libraries. Proc Natl Acad Sci. 1;103(31):11473-8. 2006. PMID: 16864780
[4] Quinn et al. A homogeneous method for investigation of methyl-dependent protein-protein interactions in epigenetics. Nucleic Acids Res., 38(2):e11. 2010. PMID: […]
[5] Baell,Holloway. New substructure filters for removal of pan assay interference compounds (PAINS) from screening libraries and for their exclusion in bioassays. J Med Chem. 53(7):2719-40. 2010. PMID: 20131845
NIH Molecular Libraries Probe Production Network [MLPCN]
NIH Chemical Genomics Center [NCGC]
Structural Genomics Consortium (SGC)
To each well of a 1,536w plate, 2ul of JMJD2A-Tudor (final 100nM) and 1ul biotinylated histone peptide methylated at Lys4 [b-H3(1-18)K4me3] (final 50nM) were added in 1x PBS buffer, pH 7.4, containing 0.01% Tween-20, using a nanoliter dispenser. Formation of a protein-peptide complex proceeded at room temperature for 30 min. A Kalypsys pin-tool transferred 23nl of library compound solution in DMSO to each well. Following a 30 min incubation of the protein-peptide complex with compounds at room temperature, a mixture of 40 µg/mL each streptavidin-coated donor and nickel chelate acceptor AlphaScreen beads (final 10 µg/mL) was added in a 1ul dispense for a final volume of 4ul, followed by a brief centrifugation (1000 rpm, 1 min). Plates were incubated protected from the light for 20 min at room temperature. Microplates were then read on an EnVision multilabel plate reader using the 1,536 plate HTS AlphaScreen aperture (excitation time 80 ms, measurement time 240 ms).
% is scaled to controls: 0 for no effect and ±100 for the full control effect; potency is read from the fitted curve at half-maximal effect.

Sequence of Lysine-specific demethylase 4A (Homo sapiens) (O75164 whole entry, looked up, the tested form may be a part): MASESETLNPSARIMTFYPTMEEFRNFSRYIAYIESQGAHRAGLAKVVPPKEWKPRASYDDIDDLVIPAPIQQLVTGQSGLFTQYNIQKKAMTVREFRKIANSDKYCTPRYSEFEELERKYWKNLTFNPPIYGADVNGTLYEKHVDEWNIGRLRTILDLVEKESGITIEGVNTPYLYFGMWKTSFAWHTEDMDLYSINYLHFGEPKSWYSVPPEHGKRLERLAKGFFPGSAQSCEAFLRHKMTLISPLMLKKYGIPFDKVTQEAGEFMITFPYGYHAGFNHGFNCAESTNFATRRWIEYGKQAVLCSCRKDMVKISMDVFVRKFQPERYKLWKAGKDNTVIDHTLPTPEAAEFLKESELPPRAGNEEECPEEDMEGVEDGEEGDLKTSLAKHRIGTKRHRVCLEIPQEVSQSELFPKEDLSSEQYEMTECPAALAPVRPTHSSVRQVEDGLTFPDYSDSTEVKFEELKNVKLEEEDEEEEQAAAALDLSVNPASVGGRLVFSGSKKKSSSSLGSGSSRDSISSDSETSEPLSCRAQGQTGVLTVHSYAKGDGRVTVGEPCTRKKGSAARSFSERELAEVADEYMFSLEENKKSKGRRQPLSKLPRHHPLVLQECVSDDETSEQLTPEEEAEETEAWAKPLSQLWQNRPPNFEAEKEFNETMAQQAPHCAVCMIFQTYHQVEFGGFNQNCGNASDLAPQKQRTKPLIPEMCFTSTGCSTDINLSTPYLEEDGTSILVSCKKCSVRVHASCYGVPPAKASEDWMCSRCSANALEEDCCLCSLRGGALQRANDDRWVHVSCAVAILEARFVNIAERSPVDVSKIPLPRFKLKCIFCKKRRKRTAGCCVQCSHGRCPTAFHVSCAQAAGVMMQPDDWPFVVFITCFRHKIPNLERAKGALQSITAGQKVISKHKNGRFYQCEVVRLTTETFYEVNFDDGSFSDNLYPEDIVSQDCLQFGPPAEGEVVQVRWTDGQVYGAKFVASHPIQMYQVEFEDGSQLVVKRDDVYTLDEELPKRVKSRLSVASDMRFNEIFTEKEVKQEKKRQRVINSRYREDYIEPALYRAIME

Compound | Potency | activity change, negative = inhibition
CCC(C)(O)C(=O)OC1C(=O)OC2CC3C(C)=CC(=O)C(O)C3(C)C3C4(O)OCC23C1C(C)C4O (configuration not stated) |  | -7.64%
COc1cccc(OC)c1C(=O)NC(=S)N1C[C@H]2C[C@H](C1)c1cccc(=O)n1C2 |  | -17.7%
Cc1cc(/C=C2/C(=O)NC(=O)N(Cc3ccco3)C2=O)c(C)n1-c1ccc(C(=O)O)cc1 |  | -22.4%
c1ccc(C(CN2CCCCC2)c2ccccc2)cc1 |  | -9.59%
COC(=O)C1=C(c2ccccc2)C[C@@H]2CC[C@H]1N2C(=O)N1CCCCC1 |  | -13.1%
COc1ccc(-n2c(O)c(C(C)=Nc3ccc4c(c3)CCC4)c(=O)[nH]c2=O)cc1 |  | -6.38%
O=C(N/N=C/c1c(O)n(C2CC2)c(=S)[nH]c1=O)c1ccccc1 | 56.2 µM (active) | 
Nc1ccc([N+](=O)[O-])cc1 |  | -18.6%
COC(=O)C1=C(c2ccc(F)cc2F)C[C@@H]2CC[C@H]1N2C(=O)NC1CC1 |  | -13.4%
COc1cccc(N2C(=O)NC(=O)/C(=C\c3cn(C)c4ccccc34)C2=O)c1 |  | -18.1%
O=C1NC(=O)N(c2ccc(F)cc2)C(=O)/C1=C/c1ccc2c(c1)CCCN2Cc1ccccc1 |  | -30.8%
CCOC(=O)C1(Cc2ccc(Cl)cc2)CCN(C(C)CCn2cccn2)CC1 (configuration not stated) |  | -25.9%
CC1CCCN1CCC(C(N)=O)(c1ccccc1)c1ccccc1 (configuration not stated) |  | -13.8%
Nc1ccc(C(=O)N/N=C2/CN3CCC2CC3)cc1 | 89.1 µM (active) | 
O=P1(Oc2ccccc2)CC(O)C(O)C(COCc2ccccc2)O1 (configuration not stated) |  | -14.5%
c1cc2c(cc1C1OCC3C(c4ccc5c(c4)OCO5)OCC13)OCO2 (configuration not stated) |  | -4.08%
Cc1nc2ccccn2c1P(=S)(N1CCCCC1)N1CCCCC1 |  | -16.4%
COC(=O)C1=C(c2ccc(Cl)c(C(F)(F)F)c2)C[C@@H]2CC[C@H]1N2C(=O)NC1CC1 |  | -5%
O=C1NC(=O)C(Cc2ccccc2)C(=O)N1 |  | -8.28%

Compound | Potency | activity change, negative = inhibition
CC12CCC3C(CCC4CC(=O)CCC43C)C1CC(=NO)C2=O (configuration not stated) |  | -7.64%
CN(C)P(=S)(Nc1ccccc1)C(Cl)(Cl)Cl (configuration not stated) |  | 2.26% [at 57.1 µM]
COc1ccccc1OC(=O)c1ccc(C)c(S(=O)(=O)N2CCOCC2)c1 |  | -4.23%
C[C@]12CCC3C(CC[C@H]4[C@H](O)[C@H](O)CC[C@]34C)C1CCC2=O (some centres not stated) |  | 2.07%
O=C1NC(=O)N(c2ccccc2)C(=O)/C1=C/c1ccc([N+](=O)[O-])s1 | 56.2 µM (active) | 
COC1=C[C@@H]2[C@@H]3Cc4ccc(OC)c(O)c4[C@]2(CCN3C)CC1=O |  | -11.5%
COc1ccccc1CN1CCN(C(=O)Cc2ccccc2)CC1 | 2.51 µM (active) | 
CCOc1ccc(CN(CCCl)CCCl)cc1C(=O)OC | 25.1 µM (active) | 
CN(C)c1ccc(/C=C2\CC3C4CC=C5CC(O)CCC5(C)C4CCC3(C)C2=O)cc1 (configuration not stated) |  | -26.2%
Cn1cc(/C=C/c2nc3ccccc3c(=O)n2-c2ccccc2)c2ccccc21 |  | -25.8%
O=C1C2(Cl)C3(Cl)C4(Cl)C(Cl)(Cl)C5(Cl)C3(Cl)C1(Cl)C5(Cl)C24Cl (configuration not stated) |  | -25.5%
COc1ccc(CNCCc2ccc3c(c2)OCO3)c(OC)c1OC | 89.1 µM (active) | 
Cc1cccc(Cn2cccc(C(=O)Nc3ccc4c(c3)OCCO4)c2=O)c1 |  | -24.4%
COc1ccc(Br)cc1CNCCc1cccc(Cl)c1 | 22.4 µM (active) | 
COCc1cc(OC(=O)N(C)C)nc(-c2ccc(C)c(Cl)c2)n1 |  | 28.4%
C[C@]12CCC3C(CC[C@H]4[C@H](O)[C@H](O)CC[C@]34C)C1CC[C@@H]2O (some centres not stated) |  | 0%
CC(=O)C1(O)CCC2C3CCC4=C(Cl)C(=O)CCC4(C)C3CCC21C (configuration not stated) |  | -2.76%
O=c1[nH]c(=S)n(C2CC2)c(O)c1/C=N/N1CCOCC1 |  | -20.7%
